# Measurements from PubChem BioAssay AID686979 (National Center for Advancing Translational Sciences (NCATS), 2013).
# The campaign covered roughly 420,000 compounds. About 50,000 (12%) were called active. Inconclusive results (about 26%) are left out. The list comes from a sample in which actives are over-represented; it also holds similar structures and randomly drawn compounds. Values without a mark were called inactive. Calls come from the whole dose curve; as a rule, active = well fitted inhibition curve with a large enough effect; inconclusive = small, poorly fitted or top-dose-only effect; inactive = flat fitted curve, though single readings scatter.
# Experiment: qHTS for Inhibitors of human tyrosyl-DNA phosphodiesterase 1 (TDP1): qHTS in cells in presence of CPT; note: nearly all actives have a fitted effect of over 55% in size
# Conditions: chicken DT40 Tdp1-/-;hTDP1 cells + 20 nM CPT, ATP luminescence, 48 h; series mostly up to 46.2 µM; activity change, negative = growth inhibition: at the top concentration
# Method in brief: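 Cell growth measured by CellTiter-Glo luminescence after a minimum 48 h, 37 C compound exposure with 20 nM CPT in Tdp1-knockout DT40 cells stably expressing hTDP1, seeded 400/well; qHTS titration format.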
# % is set by controls: 0 for no effect and ±100 for the full control effect; potency is the fitted concentration of half-maximal effect.
Structure (SMILES),"activity change, negative = growth inhibition",Potency
COc1cc(NC(=O)c2[nH]cnc2C(N)=O)cc(C(=O)Nc2cccc(C(F)(F)F)c2)c1,–,20.6 µM (active)
O=C(NC(=O)c1ccccc1N1CCCCC1)Nc1ccc(Br)cc1,5.47%,–
CCC1(CC)NC(=O)N(Cc2nc3ccccc3s2)C1=O,8.86%,–
CCOC(=O)Nc1sc(C(=O)N(C)C)c(C)c1C(=O)OCC,-13.3%,–
COc1cc(C2C(C(=O)c3cccs3)=C(O)C(=O)N2CCN2CCOCC2)ccc1OCCC(C)C (stereo not drawn),14.9%,–
Cc1ccc(CNC(=O)C2(C(F)(F)F)C/C(=C\Cc3ccccc3)CCCO2)o1 (stereo not drawn),–,16.4 µM (active)
O=C(Nc1ncc2c(n1)-c1ccccc1OC2)c1ccc(Cl)cc1,-18.9%,–
Cc1cccc(N=C2SC(C)CN2C(=O)CN2C(=O)NC3(CCCC3)C2=O)c1 (stereo not drawn),1.26%,–
Cc1nc2ccccc2nc1CC(O)(c1ccccc1)c1ccccc1,-15.5%,–
COc1ccc(C(=O)Nc2ccccc2C(=O)NCc2ccco2)cc1,-23.2%,–
COc1ccc(S(=O)(=O)NCc2ccc(C(=O)N(C)Cc3ccco3)cc2)cc1,-26.5%,–
CCOc1ccc(NC(=O)CN(C)C(=O)CCSc2ccc(F)cc2)cc1OCC,-29.6%,–
COC(=O)C[C@H]1C=C[C@H](NC(=O)c2ccc(F)cc2)[C@@H](CO)O1,-3.56%,–
Cc1ccc2c(C)nc(N3CCCC(C(=O)NC(C)(C)CO)C3)nc2c1 (stereo not drawn),-5.72% [at 9.04 µM],–
COc1ccccc1OCCCC(=O)Nc1ccc2c(c1)OCCO2,-7.91%,–
COc1cc(C(=O)N(Cc2ccc(C(C)C)cc2)C2CCS(=O)(=O)C2)cc(OC)c1OC (stereo not drawn),-0.678%,–
COc1ccccc1CNS(=O)(=O)c1c(C)[nH]c(C)c1C(=O)N1CCCCC1,-24.2%,–
Cc1cc(C)nc(/N=C2\NC(=O)CC(C(=O)O)N2c2ccc(Cl)cc2Cl)n1 (stereo not drawn),-8.38%,–
Fc1ccc(COc2cccc(-c3n[nH]c(=S)o3)c2)cc1,-2.08%,–
Cc1cc2c(cc1C)C(c1cccc(OC(C)C)c1)CC(=O)N2 (stereo not drawn),–,16.4 µM (active)
COC(=O)c1ccc(/C=C2/C(=O)Oc3ccccc32)cc1,0.0303%,–
CN1C(=O)c2ccc(C(=O)Nc3ccc(Br)cn3)cc2C1=O,-2.38%,–
Cc1ccc(C(=O)Nc2nnc(-c3ccncc3)s2)o1,-12.2%,–
COc1ccc(OC)c2[nH]c(=O)c(CCNC(=O)C(C)(C)C)cc12,4.38%,–
c1cncc(CNc2ccnc(-c3ccc4c(c3)OCO4)n2)c1,–,8.2 µM (active)
CC1CCCC(C)N1C(=O)COC(=O)c1ccccc1C(=O)c1ccccc1 (stereo not drawn),-17.9%,–
CCC(=O)Nc1ccccc1C(=O)N1CCN(Cc2ccccc2)CC1,-9.21%,–

Structure (SMILES),"activity change, negative = growth inhibition",Potency
COc1cccc(-c2cc(C(=O)N/N=C/c3ccc(OC)c(COC(C)=O)c3)c3ccccc3n2)c1,–,8.2 µM (active)
COc1ccc(C(=O)NC2CCCc3c2cnn3-c2cccc(C)c2C)c(OC)n1 (stereo not drawn),–,10.3 µM (active)
CCC(C)[C@H](NC(=O)N1CCn2c1nc1ccccc12)C(=O)NCc1ccc(OC)cc1 (stereo partly drawn),–,20.6 µM (active)
Cc1ccc(S(=O)(=O)N2CCC(C)CC2)cc1C(=O)NCc1ccccn1,-5.04%,–
COc1ccc2c(c1)c(=O)c(S(=O)(=O)c1ccc(F)cc1)cn2CC(=O)Nc1ccc(C)cc1C,12.7%,–
CC(CCc1ccccc1)NCC(O)c1cccc([N+](=O)[O-])c1 (stereo not drawn),-4.34%,–
CCC(=O)c1c[nH]c(C(=O)NCC2CCCO2)c1 (stereo not drawn),-0.0051%,–
CCOc1ccc(CCNC(=O)COC(=O)CCS(=O)(=O)c2ccc(C)cc2)cc1OCC,-9.18%,–
Cn1c(CC(=O)Nc2ccc(F)cc2)nnc1SCC(=O)NC1CCCCC1,2.42%,–
COC(=O)c1c(NC(=O)c2cc(=O)c3c(C)cc(C)cc3o2)sc2c1CCCC2,6.35%,–
NC(=O)NC(=O)CSc1nc2cc([N+](=O)[O-])ccc2n1-c1cccc(C(F)(F)F)c1,–,10.3 µM (active)
O=S(=O)(Nc1ccccc1Br)c1cccs1,9.21%,–
COC1=CC(=O)OC(c2ccc(OC)cc2)C1 (stereo not drawn),10.2%,–
CC1Cc2ccccc2N1CC(=O)Nc1ccc2c(c1)OC(F)(F)O2 (stereo not drawn),-15.8%,–
O=C(CCNC(=O)c1ccccc1Cl)NCc1ccco1,-9.02%,–
Cc1cc2c(cc1C)N(Cc1ccccc1)C1=NCCCN12,–,13 µM (active)
CC(C)(C)NC(=O)COc1ccc(CNc2ccc3[nH]c(=O)[nH]c3c2)cc1,2.77%,–
Cc1ccc(S(=O)(=O)N2[C@@H](c3ccccc3F)C(C(=O)O)=CC[C@H]2c2ccc(Cl)cc2)cc1,-19.3%,–
COCC(=O)Nc1cc(C(=O)N2CCCC(c3ccccc3)CC2)c2c(c1)nc(-c1ccncc1)n2C (stereo not drawn),6.88% [at 9.04 µM],–
Cc1ccc(Sc2cc(C(=O)c3ccccc3C(=O)O)ccc2[N+](=O)[O-])cc1,-8.99%,–
CCOC(=O)c1c(C)c(C(=O)NCCc2ccc(S(N)(=O)=O)cc2)c(C)n1CC,-8.97%,–
COc1cccc(NC(=O)C2CCCN(c3ncnc4c3nc3n4CCCCC3)C2)c1 (stereo not drawn),–,20.6 µM (active)
COc1ccc(S(=O)(=O)N(C)CC(=O)NCCCN2CCOCC2)cc1Cl,3.43%,–
CCCCN(C(=O)c1nn(C)c(=O)c2ccccc12)c1c(N)n(CCC)c(=O)[nH]c1=O,1.59%,–
CC(=O)N(OCc1ccc(OC(C)C)c(Cl)c1)C(C)=O,2.14%,–
CCCC(C(=O)NC1CCCC1)N(C(=O)Cn1nnc(-c2ccc(C)o2)n1)c1cccc(O)c1 (stereo not drawn),7.3%,–
